Our source for the growth inhibition values is PubChem BioAssay (NCI).

Values joined by “and” are separate entries in the source; they are usually repeats but may differ in a detail not shown here. Identical values can stand only once. This is part of a sample that, as a whole, favours compounds with a hit. Of some 79,000 tested, about 15% had one in any assay. More than one record can exist for a structure, and the calls need not agree. Active and inactive are the calls of the source. Rule as the data show it: active = growth inhibition above about 70%; inactive = the rest.

The nature of assay [1]: NCI Yeast Anticancer Drug Screen. Data for the rad50 strain (AID 155).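 Also: 0% = growth of vehicle-only cultures of the same strain.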 Conditions: S. cerevisiae rad50 strain growth inhibition, stronger effect = higher value. Put shortly: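 A DNA repair-deficient yeast mutant serves as the test organism; compound-induced growth inhibition is calculated against vehicle-treated cells.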
Assay [2] is described as follows: NCI Yeast Anticancer Drug Screen. Data for the mec2-1 strain (AID 157). Conditions: S. cerevisiae mec2-1 strain, stronger effect = higher value. An outline of the steps: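 Mutant yeast (mec2-1) grown with compound; growth inhibition relative to vehicle control reported.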
A short description of assay [3]: NCI Yeast Anticancer Drug Screen. Data for the sgs1 mgt1 strain (AID 161).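 Also: 0% = growth of cultures given vehicle only.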 The note with it: S. cerevisiae sgs1 mgt1 strain, stronger effect = higher value. An outline of the steps: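 Yeast cells carrying a defined DNA-repair defect were exposed to test compounds. Growth inhibition was measured relative to vehicle-treated controls.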
Assay [4] can be described thus: NCI Yeast Anticancer Drug Screen. Data for the cln2 rad14 strain (AID 165).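 Also: 0% = growth equal to vehicle treated cultures.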 The note with it: S. cerevisiae cln2 rad14 strain, stronger effect = higher value. Put shortly:
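Readout is yeast growth inhibition versus vehicle-treated controls, using a strain with cln2 and rad14 alterations exposed to compound.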

A short description of assay [5]: NCI Yeast Anticancer Drug Screen. Data for the bub3 strain (AID 167). Conditions: S. cerevisiae bub3 mutant strain, stronger effect = higher value. An outline of the steps: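 Inhibition values come from growth of compound-treated mutant yeast normalised to vehicle-treated controls.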
The nature of assay [6]: NCI Yeast Anticancer Drug Screen. Data for the mlh1 rad18 strain (AID 175). The note with it: S. cerevisiae mlh1 rad18 strain growth inhibition, stronger effect = higher value. Put shortly: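 Genetically defined yeast (DNA repair-deficient) exposed to compounds; growth inhibition determined relative to vehicle.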
[7] abbreviates: at 5.0 µM (retest, dose inferred, filed as 0.5).
[8] abbreviates: at 50.0 µM (retest, dose inferred, filed as 5.0).

In the case of `CC(C)OC(=S)SSC(=S)OC(C)C`, the growth inhibition was 5% (inactive) and 11% (inactive) in assay [1] (setting [7]); 99% (active) and 98% (active) in assay [1] (setting [8]); 99.4% (active) in assay [1] (at 50.0 µM); 4% (inactive) and 0% (inactive) in assay [2] (setting [7]); 100% (active) and 98% (active) in assay [2] (setting [8]); 99.5% (active) in assay [2] (at 50.0 µM). The growth inhibition in assay [3] (setting [7]) is 1% (inactive) and 9% (inactive); in assay [3] (setting [8]) it was 99% (active) and 100% (active); in assay [3] (at 50.0 µM), 99.3% (active); in assay [4] (setting [7]) it was 33% (inactive) and 9% (inactive); in assay [4] (setting [8]), 94% (active) and 84% (active); in assay [4] (at 50.0 µM), 98.4% (active). The growth inhibition is 7% (inactive) and 2% (inactive) in assay [5] (setting [7]); 99% (active) and 100% (active) in assay [5] (setting [8]); 99% (active) in assay [5] (at 50.0 µM); -1% (inactive) and 18% (inactive) in assay [6] (setting [7]); 99% (active) and 94% (active) in assay [6] (setting [8]); 98.3% (active) in assay [6] (at 50.0 µM).
Consider `C[Si]1(C)CN(CCN)C[Si](C)(C)O1`, for which the growth inhibition in assay [1] (setting [7]) is 3% (inactive); in assay [1] (setting [8]), 2% (inactive); in assay [1] (at 50.0 µM), -3.85% (inactive) and 55.5% (inactive); in assay [2] (setting [7]), 1% (inactive); in assay [2] (setting [8]) it was 9% (inactive); in assay [2] (at 50.0 µM), 4.25% (inactive) and 49.5% (inactive). Besides, the growth inhibition in assay [3] (setting [7]) is 2% (inactive); in assay [3] (setting [8]), 0% (inactive); in assay [3] (at 50.0 µM), -15.4% (inactive) and 76.5% (active); in assay [4] (setting [7]), 2% (inactive); in assay [4] (setting [8]) it was -3% (inactive); in assay [4] (at 50.0 µM) it was -20.3% (inactive) and 45% (inactive). The growth inhibition was -2% (inactive) in assay [5] (setting [7]); -4% (inactive) in assay [5] (setting [8]); -3.65% (inactive) and 68.4% (inactive) in assay [5] (at 50.0 µM); 0% (inactive) in assay [6] (setting [7]); -2% (inactive) in assay [6] (setting [8]); -1.3% (inactive) and 62.6% (inactive) in assay [6] (at 50.0 µM).
Turning to `O=c1c(Cl)c(Cl)cnn1-c1ccccc1`, the growth inhibition is 33% (inactive) in assay [1] (setting [7]); 58% (inactive) in assay [1] (setting [8]); 30.9% (inactive) and 6.8% (inactive) in assay [1] (at 50.0 µM); 1% (inactive) in assay [2] (setting [7]); 22% (inactive) in assay [2] (setting [8]); 45% (inactive) and -8.9% (inactive) in assay [2] (at 50.0 µM). The growth inhibition in assay [3] (setting [7]) was -6% (inactive); in assay [3] (setting [8]), 14% (inactive); in assay [3] (at 50.0 µM) it was 35.7% (inactive) and -2.25% (inactive); in assay [4] (setting [7]), 17% (inactive); in assay [4] (setting [8]), 19% (inactive); in assay [4] (at 50.0 µM), 28.1% (inactive) and 13.8% (inactive). Moreover, the growth inhibition in assay [5] (setting [7]) was 10% (inactive); in assay [5] (setting [8]), 21% (inactive); in assay [5] (at 50.0 µM), 23.9% (inactive) and -9.2% (inactive); in assay [6] (setting [7]) it was 8% (inactive); in assay [6] (setting [8]) it was 26% (inactive); in assay [6] (at 50.0 µM), 72.6% (active) and -13.8% (inactive).
With `O=S(=O)(c1ccc(F)cc1)c1ccc(F)cc1`, the growth inhibition was -4% (inactive) in assay [1] (setting [7]); -4% (inactive) in assay [1] (setting [8]); -4.4% (inactive) and 11.7% (inactive) in assay [1] (at 50.0 µM); 10% (inactive) in assay [2] (setting [7]); 19% (inactive) in assay [2] (setting [8]); -35.6% (inactive) and -12.2% (inactive) in assay [2] (at 50.0 µM). Further, the growth inhibition is -6% (inactive) in assay [3] (setting [7]); -1% (inactive) in assay [3] (setting [8]); -3.8% (inactive) and -3.55% (inactive) in assay [3] (at 50.0 µM); -5% (inactive) in assay [4] (setting [7]); -7% (inactive) in assay [4] (setting [8]); 3.2% (inactive) and 47.4% (inactive) in assay [4] (at 50.0 µM). Also, the growth inhibition was -1% (inactive) in assay [5] (setting [7]); 0% (inactive) in assay [5] (setting [8]); -4.15% (inactive) and 19.1% (inactive) in assay [5] (at 50.0 µM); 3% (inactive) in assay [6] (setting [7]); 10% (inactive) in assay [6] (setting [8]); 6.7% (inactive) and 35.2% (inactive) in assay [6] (at 50.0 µM).
For `CC(C)CC(Nc1c(O)ccc2ccccc12)C(=O)O` (stereo unspecified), the growth inhibition in assay [1] (setting [7]) is 24% (inactive); in assay [1] (setting [8]), 98% (active); in assay [1] (at 50.0 µM), 98.8% (active); in assay [2] (setting [7]) it was 0% (inactive); in assay [2] (setting [8]), 99% (active); in assay [2] (at 50.0 µM), 99.4% (active). Besides, the growth inhibition in assay [3] (setting [7]) is 17% (inactive); in assay [3] (setting [8]), 99% (active); in assay [3] (at 50.0 µM), 99.3% (active); in assay [4] (setting [7]), 11% (inactive); in assay [4] (setting [8]), 99% (active); in assay [4] (at 50.0 µM), 72.7% (active). Further, the growth inhibition in assay [5] (setting [7]) is 15% (inactive); in assay [5] (setting [8]), 99% (active); in assay [5] (at 50.0 µM), 95.2% (active); in assay [6] (setting [7]), 45% (inactive); in assay [6] (setting [8]) it was 99% (active); in assay [6] (at 50.0 µM) it was 99.3% (active).
With `C=C[C@]1(C)C=C2C(O)CC3C(C)(C)CCC[C@]3(CO)C2CC1` (stereo partly specified), the growth inhibition in assay [1] (setting [7]) is 8% (inactive); in assay [1] (setting [8]), 99% (active); in assay [1] (at 50.0 µM), 99.2% (active); in assay [2] (setting [7]), 13% (inactive); in assay [2] (setting [8]) it was 100% (active); in assay [2] (at 50.0 µM) it was 99.6% (active). The growth inhibition is 17% (inactive) in assay [3] (setting [7]); 97% (active) in assay [3] (setting [8]); 99.5% (active) in assay [3] (at 50.0 µM); 13% (inactive) in assay [4] (setting [7]); 99% (active) in assay [4] (setting [8]); 99.3% (active) in assay [4] (at 50.0 µM). Moreover, the growth inhibition was 4% (inactive) in assay [5] (setting [7]); 99% (active) in assay [5] (setting [8]); 99.5% (active) in assay [5] (at 50.0 µM); 26% (inactive) in assay [6] (setting [7]); 99% (active) in assay [6] (setting [8]); 99.2% (active) in assay [6] (at 50.0 µM).
Consider `CC1(c2ccccc2)c2ccccc2N(c2ccccc2)C(=O)C1O` (stereo unspecified), for which the growth inhibition in assay [1] (setting [7]) is 98% (active); in assay [1] (setting [8]), 100% (active); in assay [1] (at 50.0 µM), -2.35% (inactive) and 99.5% (active); in assay [2] (setting [7]) it was 98% (active); in assay [2] (setting [8]), 100% (active); in assay [2] (at 50.0 µM) it was 7.75% (inactive) and 99.7% (active). Besides, the growth inhibition in assay [3] (setting [7]) is 97% (active); in assay [3] (setting [8]) it was 99% (active); in assay [3] (at 50.0 µM) it was 8.35% (inactive) and 99.6% (active); in assay [4] (setting [7]) it was 96% (active); in assay [4] (setting [8]) it was 99% (active); in assay [4] (at 50.0 µM) it was 1.8% (inactive) and 99.2% (active). The growth inhibition is 97% (active) in assay [5] (setting [7]); 99% (active) in assay [5] (setting [8]); -0.35% (inactive) and 99.7% (active) in assay [5] (at 50.0 µM); 98% (active) in assay [6] (setting [7]); 99% (active) in assay [6] (setting [8]); 10.2% (inactive) and 99.4% (active) in assay [6] (at 50.0 µM).
